Compound activity as filed in PubChem BioAssay.
Measles CPE = protection of cells from measles virus. Measles virus-infected cells, CPE protection, absorbance. protection (pct of control), % at 4 µM. hit rate 1.5% among 140,000; in the data active means protection mostly above about 24%, no sharp cut-off; inactive means mostly below about 26%
CYP2C9 activ = activators of human CYP2C9. P11712. recombinant CYP2C9, luciferin-H conversion, luminescence; hits give high values; factor 1 = untreated enzyme, 0 = blocked. activation factor at 5 µM. hit rate 1.4% among 96,000. AID 1024;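 active means activation factor of 2 or more for CYP2C9 at a 5 µM dose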;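 further: 0 = sulfaphenazole-blocked wells and 1 = vehicle-only wells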
CYP2C9 inh = human CYP2C9 inhibition | inhibition, % at 5 µM | P11712 | hit rate 20% among 96,000 | CYP2C9 Supersomes, luciferin-H conversion, luminescence | AID 777;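 active means blocking of liver enzyme CYP2C9 beyond about 50% at 5 µM, limit read from the data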
CYP2C19 inhib = human CYP2C19 inhibition; hit rate 21% among 96,000; AID 778; P33261; inhibition, % at 5 µM; CYP2C19 Supersomes, luciferin-H EGE luminescence, 30 min;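 active means CYP2C19 inhibition above a set limit at 5 µM in the primary screen, cut at about 50% in these data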;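 further: plate controls were negative control wells for no effect and 2.5 mM tranylcypromine positive control for full effect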
Target sequence (P33261 whole entry, looked up): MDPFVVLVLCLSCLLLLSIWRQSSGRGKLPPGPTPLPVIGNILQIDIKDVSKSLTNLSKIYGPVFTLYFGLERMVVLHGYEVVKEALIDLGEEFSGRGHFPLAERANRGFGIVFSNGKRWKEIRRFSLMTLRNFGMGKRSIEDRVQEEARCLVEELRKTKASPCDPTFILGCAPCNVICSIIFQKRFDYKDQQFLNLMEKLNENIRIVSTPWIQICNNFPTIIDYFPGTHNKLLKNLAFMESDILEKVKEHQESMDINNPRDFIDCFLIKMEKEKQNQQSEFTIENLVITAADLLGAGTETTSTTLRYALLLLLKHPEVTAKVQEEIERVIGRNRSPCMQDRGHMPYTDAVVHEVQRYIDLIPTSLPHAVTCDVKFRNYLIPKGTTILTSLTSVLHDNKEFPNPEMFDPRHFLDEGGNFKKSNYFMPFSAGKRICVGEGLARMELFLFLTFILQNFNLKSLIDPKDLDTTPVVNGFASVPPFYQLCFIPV
CYP2C19 act = activators of human cytochrome P450 2C19. 96,000 tested, under 10 active. recombinant CYP2C19, luciferin-H EGE luminescence; hits give high values; 0 = fully inhibited enzyme, 1 = untreated enzyme. AID 1025. P33261. activation factor at 5 µM;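 active means activation factor of at least 2 at 5 µM in the primary screen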;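 further: 0 = wells with 2.5 mM tranylcypromine and 1 = vehicle-only wells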
* marks the source's active call; other numbers are inactive results. Shown are actives, neighbours in structure and some others; about 22% of the full set was active somewhere.

O=C(Nc1ccc2oc(-c3ccncc3)nc2c1)c1cccs1 was read as Measles CPE 42*, CYP2C9 activ 0.2, CYP2C9 inh 85*, CYP2C19 inhib 28 and CYP2C19 act 0.7.
`COc1ccc(/C=N/NC(=O)c2ccccc2O)cc1CSc1ccccn1` gave Measles CPE 22.
Screening Cc1nn(-c2ccccc2)c(Oc2ccc(F)cc2)c1/C=N/n1cnnc1 returned Measles CPE 4, CYP2C9 activ 0.4, CYP2C9 inh 60*, CYP2C19 inhib 56* and CYP2C19 act 0.4.
For CCC(Sc1ncccc1C(=O)OCCN1CCCC1=O)C(=O)NCc1ccco1 (configuration not stated) the results were Measles CPE 7, CYP2C9 activ 0.9, CYP2C9 inh 15, CYP2C19 inhib -9 and CYP2C19 act 1.1.
Cn1c(=O)oc2cc(S(=O)(=O)N3CCCc4ccccc43)ccc21 was read as Measles CPE 3, CYP2C9 activ 1.2, CYP2C9 inh -20, CYP2C19 inhib 29 and CYP2C19 act 0.7.
COC(=O)c1c(NC(=O)c2ccco2)sc(C(=O)N(C)C)c1C was read as Measles CPE 9.
For CCOC(=O)c1ccc(CNC(=O)CSc2nnnn2-c2ccc(Cl)cc2)o1 the results were Measles CPE 43*, CYP2C9 activ 0.9, CYP2C9 inh 7, CYP2C19 inhib 34 and CYP2C19 act 0.7.
`COc1ccc(-n2c(C)c3c(OC)cccc(=O)c3c2C)cc1` gave CYP2C9 activ 0.4, CYP2C9 inh 58*, CYP2C19 inhib 81* and CYP2C19 act 0.2.
`Cc1c(C(=O)N/N=C/c2ccc(-c3ccccc3[N+](=O)[O-])o2)sc(N)c1C#N` gave Measles CPE 5.
For Cc1ccc(C(=O)OC2OC(=O)C(Cl)=C2N2CCOCC2)cc1 (configuration not stated) the results were Measles CPE 13.
For Cc1ccc2nc(-c3ccccc3)cn2c1 the results were Measles CPE 9, CYP2C9 activ 0.5, CYP2C9 inh 48, CYP2C19 inhib 81* and CYP2C19 act 0.2.
For CCOC(=O)c1[nH]c2cc(OC)c(OC)cc2c1N the results were Measles CPE 5, CYP2C9 activ 0.8, CYP2C9 inh 18, CYP2C19 inhib 72* and CYP2C19 act 0.3.
Screening O=C1NC(c2ccccc2)=NC1(NS(=O)(=O)c1ccc(Cl)cc1)C(F)(F)F (configuration not stated) returned Measles CPE 11.
`C=CCn1c(Cc2csc(N)n2)nnc1SCC(=O)OCC` gave Measles CPE 16, CYP2C9 activ 1.1, CYP2C9 inh -8, CYP2C19 inhib 40 and CYP2C19 act 0.6.
CC1(C)CC(=O)C2=C(C1)Nc1ccccc1NC2c1cccnc1 (configuration not stated) was read as Measles CPE 22, CYP2C9 activ 1.1, CYP2C9 inh -6, CYP2C19 inhib -6 and CYP2C19 act 1.1.
Screening O=C1C=C(c2ccccc2)OC2(CCCC2)O1 returned Measles CPE 2, CYP2C9 activ 1.1, CYP2C9 inh -12, CYP2C19 inhib 63* and CYP2C19 act 0.4.
Screening CCOC(=O)C1=C(O)CSC1=Nc1ccc(Cl)cc1 returned Measles CPE 4, CYP2C9 activ 0.8, CYP2C9 inh 20, CYP2C19 inhib 38 and CYP2C19 act 0.6.
Screening COc1ccc(Cn2c(=O)[nH]c3cc(C(=O)NCc4ccc5c(c4)OCO5)ccc3c2=O)cc1 returned Measles CPE 3.
`COc1ccccc1NC(=O)C1=C(C)Nc2ncnn2C1c1ccccc1C` (configuration not stated) gave Measles CPE 7, CYP2C9 activ 1.5, CYP2C9 inh -46, CYP2C19 inhib -12 and CYP2C19 act 1.1.
`COc1ccc(NC(=O)CC2C(=O)N(c3ccc(OC)cc3)C(=O)N2C(C)C)cc1` (configuration not stated) gave Measles CPE 29, CYP2C9 activ 0.7, CYP2C9 inh 27, CYP2C19 inhib 56* and CYP2C19 act 0.4.
O=C(CN(Cc1ccccc1)S(=O)(=O)c1ccc2c(c1)OCCO2)N/N=C/c1ccc(F)cc1 was read as Measles CPE 16, CYP2C9 activ 0.6, CYP2C9 inh 36, CYP2C19 inhib 30 and CYP2C19 act 0.7.
For CCOc1c(OC)cccc1C1CC(=O)Nc2cc(OC)c(OC)cc21 (configuration not stated) the results were Measles CPE 12.
CCOc1ccccc1Nc1nnc(SCC(=O)N2CCCC2)s1 was read as Measles CPE 4, CYP2C9 activ 2.3*, CYP2C9 inh -130, CYP2C19 inhib 4 and CYP2C19 act 1.
